Assay outcomes: PubChem BioAssay, National Center for Advancing Translational Sciences (NCATS)
Most compounds without a hit are left out; they make up all but 1.4% or so of the library.
TCR activator – activates T cell receptor signaling; primary human leukocytes, anti-CD3, IL-2 HTRF, 48 h; Potency, µM (series often up to 9.22 µM), without a hit: at the top dose activation of IL-2 secretion, hits mostly activators; 330,000 tested, under 10 active; AID 504894; also: % of control where 0% means no effect
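Compounds are tested in HTS on primary human leukocytes co-incubated with a-CD3 beads for 48 hr. IL-2 output is measured by time-resolved FRET.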
BRCA1 expr up – increases BRCA1 expression; MCF7-BRCA1-FFLuc reporter, luminescence, 48 h; response scale: scaled: vehicle 0%, 10 µM genistein 100%; Potency, µM (titrated, usually from 46.1 µM), without a hit: at the highest dose activation, usual class: activators; AID 624202; 380,000 tested, 1.1% active; also: potency is read from the fitted curve at half-maximal effect; nearly all actives have a fitted effect of over 80% in size
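Cells: MCF7-BRCA1-FFLuc, 2000/well. Exposure: 48 h, 37 °C, 5% CO2. Read: luminescence, 15 min post-substrate. Controls: genistein 10 microM (maximal activation), DMSO (neutral).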
N370S GC mod – inhibits or activates N370S mutant glucocerebrosidase; N370S GC spleen homogenate, 4MU-glucoside fluorescence; Potency, µM (titrated, usually from 59.4 µM), without a hit: at the top dose activity change, negative = inhibition, most hits filed as inhibitors; 330,000 tested, 0.092% active; AID 2101; P04062;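 also: potency is read from the fitted curve at half-maximal effect; 0% = full enzyme activity and -100% = no enzyme basal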
p53 reactivator – re-activators of mutant p53; H1299 p53-A138V BP100-luciferase reporter, luminescence, 24 h; AID 504706; 320,000 tested, 0.063% active; Potency, µM (doses to about 92.2 µM), inactives show top-dose activity change, positive = activation, actives largely listed as activators; also: potency is read from the fitted curve at half-maximal effect; % of control where 0% means no effect; nearly all actives have a fitted effect of over 45% in size
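p53-null H1299 cells stably carrying temperature-sensitive p53-A138V and a BP100-luciferase reporter were pinned with compounds (4-point, 1:5 series) and held 24 hrs at 37 deg C. Luminescence was read 10 min after detection reagent.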
TSHR antag – human thyrotropin receptor antagonism; P16473; TSHR-expressing cells, TSH-stimulated cAMP HTRF, 2 h; hits give low values; activity change, negative = inhibition, % at 11.5 µM; 330,000 tested, 0.2% active; AID 504810;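 active = activity change below a set negative limit, meaning inhibition stronger than a set level, cut at about -70% in these data; inconclusive = activity change between two set negative limits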; also: % is scaled to controls: 0 for no effect and ±100 for the full control effect
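Inhibition of cAMP made by TSHR-expressing cells under TSH stimulation (4nM final, EC80; 2 h, 37 deg C) is quantified with a one-step lysis HTRF kit, anti-cAMP cryptate versus cAMP-d2.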
GLS inh – inhibitors of human glutaminase (GLS); AID 624170; 410,000 tested, 0.21% active; Potency, µM (doses to about 45.5 µM), for inactives: at the top dose activity change, negative = inhibition, most hits filed as inhibitors; O94925; GLS enzymatic activity, qHTS titration; also: potency is read from the fitted curve at half-maximal effect; % is scaled to controls: 0 for no effect and ±100 for the full control effect
Target sequence (O94925 whole entry, looked up): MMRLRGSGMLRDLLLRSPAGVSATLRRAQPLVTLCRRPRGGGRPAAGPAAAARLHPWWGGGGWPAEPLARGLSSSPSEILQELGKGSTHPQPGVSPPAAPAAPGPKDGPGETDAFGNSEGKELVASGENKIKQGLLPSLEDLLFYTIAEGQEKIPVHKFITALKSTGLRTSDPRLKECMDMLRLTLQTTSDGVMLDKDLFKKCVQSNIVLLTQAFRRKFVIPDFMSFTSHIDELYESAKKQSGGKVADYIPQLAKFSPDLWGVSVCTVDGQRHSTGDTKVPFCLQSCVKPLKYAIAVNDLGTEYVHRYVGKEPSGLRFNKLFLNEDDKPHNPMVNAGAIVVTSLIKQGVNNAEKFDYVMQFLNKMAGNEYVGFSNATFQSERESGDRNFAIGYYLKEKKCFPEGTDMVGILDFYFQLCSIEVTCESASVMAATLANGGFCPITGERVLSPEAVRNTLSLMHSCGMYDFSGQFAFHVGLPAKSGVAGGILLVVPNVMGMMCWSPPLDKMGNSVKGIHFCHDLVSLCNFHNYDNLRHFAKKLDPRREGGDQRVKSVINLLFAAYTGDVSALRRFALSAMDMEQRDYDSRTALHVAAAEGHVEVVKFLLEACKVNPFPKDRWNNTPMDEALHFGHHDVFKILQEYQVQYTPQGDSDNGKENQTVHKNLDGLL
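Compounds were pin-transferred onto hKGA, after which L-glutamine (1 mM solution) and a detection mix of glutamate oxidase, HRP and Amplex Red were added. Initial and 30 min RT fluorescence reads were collected.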
Active calls of the source: *; ? = inconclusive; / = not tested or not shown; [ ] = dose if it differs, or a comment. Unless noted, calls follow the shape of the dose curve; as a rule, active = well fitted curve in the direction sought with a large enough effect; inconclusive = small, poorly fitted or top-dose-only effect, or another doubt; inactive = no such curve, though single readings can be large; an effect the other way counts as inactive or inconclusive.

SMILES	TCR activator	BRCA1 expr up	N370S GC mod	p53 reactivator	TSHR antag	GLS inh
Cc1ccn2c(NCc3ccccc3)c(-c3cccs3)nc2c1	2%	0%	11µM*	21%	2	9%
N/C(=N\OC(=O)COc1ccc2ccccc2c1Br)c1ccccn1	-7%	10µM*	13%	11%	1	0%
Cc1ccc(NC(=O)CNC(=O)c2ccco2)cc1	8%	11µM*	8%	15%	7	5%
CN(C)c1ccc(C=Nc2cnc3ccccc3c2)cc1	/	27%	/	/	/	/
Cn1ncc2c(NCc3ccco3)ncnc21	/	16%	/	/	/	/
CCN(c1cccc(C)c1)S(=O)(=O)c1cn(CC(=O)OC)c2ccc([N+](=O)[O-])cc12	1%	-6%	?	-11%	-130*	-12%
Oc1oc(-c2ccccc2)nc1C=NCc1ccccc1	-1%	10µM*	-9%	8%	-8	20%
COc1ccc(CNC(=O)CSc2ccsc2[N+](=O)[O-])cc1	0%	10µM*	-5%	-6%	0	6%
CN1CCN(c2oc(-c3ccc(OCc4ccc(Cl)cc4)cc3)nc2C#N)CC1	/	-10%	/	/	/	/
CN1C2CCC1CC(NC(=O)n1c(=O)[nH]c3ccccc31)C2 (stereo not drawn)	/	/	/	/	/	-3%
COc1ccc(Nc2cc(C)c3cc(NC(=O)c4cc(OC)cc(OC)c4)ccc3n2)cc1	/	-64%	/	/	/	-6%
O=C(c1ccc(F)cc1)c1ccc(N2CCCC2)cc1	7%	3.2µM*	?	?	-17	5%
ClN=C1C=CC=CC1=NCl	/	-24%	/	/	/	10µM*
CCCCCCCCCCCCCCCCCC(=O)[O][Al]	/	/	/	/	/	-3%
O=C(Cc1ccccc1)Nc1c(C(=O)Nc2ccccc2F)oc2ccccc12	/	11%	/	/	/	1%
COc1ccc(-c2coc3cc(OC(C)=O)c(OC)cc3c2=O)cc1	-4%	10µM*	/	?	-8	9%
O=S(=O)(c1ccc(F)cc1)N1CCN(c2nc(-c3cccc(Br)c3)nc3ccccc23)CC1	/	3%	/	/	/	/
CCOC(=O)/C(C#N)=C\C=C1C=CN(C)C=C1	10%	4µM*	-27%	10%	-19	19%
CC(=O)N1CCc2cc(S(=O)(=O)NCCC(=O)Nc3ccc4c(c3)OCCO4)ccc21	-2%	11µM*	0%	?	-6	12%
Cn1nccc1C(=O)Nc1ccc(Cl)cc1	5%	?	-3%	16%	-2	-1%
COc1ccc(OCc2cc(C(=O)N(C)Cc3nnc(C)o3)no2)c(Cl)c1	-1%	7.1µM*	-3%	?	-3	-5%
O=C1S/C(=C\C=C\c2ccco2)C(=O)N1c1ccc(O)cc1	8%[46.1 µM]	?	10%	?	-7	?
COc1ccc(OCc2csc(N)n2)cc1	-1%	10µM*	1%	?	1	4%
N#CC1=C2C=Cc3ccccc3N2CCCC1=O	0%	2.5µM*	?	?	-8	-19%
Cc1nn(-c2ccccc2)c2nc(-c3ccco3)cc(C(=O)O)c12	7%	2%	-7%	?	-16	7.1µM*
SMILES	TCR activator	BRCA1 expr up	N370S GC mod	p53 reactivator	TSHR antag	GLS inh
O=C(NNc1ccnc2cc(Cl)ccc12)C1CCCCC1	4%	-48%	2%	-5%	-21	?
CC(=O)c1cccc(N(C(=O)CNC(=O)c2ccco2)C(C(=O)NC2CCCC2)c2ccncc2)c1 (stereo not drawn)	-13%	1%	-9%	-2%	1	5%
Cc1ccc(-c2noc(C3CCCCC3)n2)cc1	1%	10µM*	1%	?	1	8%
CCCCCN(CCCCC)c1ccc(/C=C/c2ccnc3ccccc23)cc1	/	-8%	/	/	/	/
O=C(O)CC(C(=O)O)N1C(=O)/C(=C/c2ccc(-c3nc4ccccc4s3)o2)SC1=S (stereo not drawn)	-36%	4%	-6%	17%	6	11µM*
CN(C)c1cccc(C(=O)Nc2cccc(S(=O)(=O)NC3=NCCC3)c2)c1	-5%	4µM*	-1%	-4%	-5	25%
Cc1ccc2c(c1)CCCN2C(=O)c1cnn2c1NC(=C1CC1)C=C2C(F)F	/	-46%	/	/	/	/
Cc1ccc(S(=O)(=O)N2CCN(c3nc(-c4cncnc4)nc4ccccc34)CC2)cc1	/	18%	/	/	/	/
COc1ccc(-n2c(C)n[nH]c2=O)cc1	-4%	0%	-5%	-2%	-4	-1%
CC(NC(=O)c1cccs1)C(c1cccs1)N1CCN(Cc2ccccc2)CC1 (stereo not drawn)	1%[46.1 µM]	-14%	-8%	1%	0	11%
CC(C)=CC(=O)Nc1ccc(Cl)cc1	-10%	3.2µM*	18%	10%	-2	-2%
CCc1ccc(CNC(=O)CCSCc2ccccc2F)cc1	/	/	/	/	/	1%
O=C(CSc1ccccc1)NC1CCCCCCC1	-1%	10µM*	0%	21%	-2	7%
Cc1cc(N2CCOCC2)nc2ccc(NC(=S)N3CCN(c4ccccc4)CC3)cc12	-1%	33%	-11%	7%	4	16%
C/C(=N\NC(=O)c1cccc(C)c1O)c1ccc(NC(=O)Cc2ccccc2)cc1	1%	5µM*	-5%	19%	-9	15%
COc1ccc(Cc2c(-c3ccc(F)cc3)nc3ccc(Br)cn23)c(C)c1	/	8.9µM*	/	/	/	4%
O=C(NC1CCCCCC1)C(=S)NCc1ccccc1	/	11µM*	3%	25%	-13	1%
O=c1c2cc(-c3ccccc3)sc2ncn1-n1cccc1	0%	2µM*	4%	24%	-1	-16%
CC(NC(=O)Cn1ccsc1=N)C12CC3CC(CC(C3)C1)C2 (stereo not drawn)	8%	-36%	-3%	-9%	-10	?
CCOC(=O)c1ccc2c(c1)n(CC)c(/C=C/N(C)c1ccccc1)[n+]2CC	-4%[46.1 µM]	-48%	-21%	-7%	-13	-4%
COc1cc(C)ccc1OCc1cc(C(=O)N(C)CCCN2CCOCC2)no1	0%	7.9µM*	-13%	?	3	6%
O=C(/C=C/Nc1ccc(F)cc1Br)c1ccccc1	4%[46.1 µM]	-46%	1%	16%	-7	17%
